Experimental data: PMC7862700, “An all-to-all approach to the identification of sequence-specific readers for epigenetic DNA modifications on cytosine”

Columns and labels:
Test in all cases: DAPPL (digital affinity profiling via proximity ligation, sequencing); 10 mM Tris-HCl pH 7.5, 50 mM NaCl, 1 mM DTT, 4% glycerol, room temperature, 30 min; GST-TFs on glutathione beads, 16-mer random dsDNA library, 0.1% formaldehyde crosslink after washing; high values mean tight binding
[1] = target: T1, FEV (Homo sapiens, UniProt Q99581 1-238); details: protein: recombinant; tags: N-terminal GST; dsDNA, one strand shown
T1 sequence: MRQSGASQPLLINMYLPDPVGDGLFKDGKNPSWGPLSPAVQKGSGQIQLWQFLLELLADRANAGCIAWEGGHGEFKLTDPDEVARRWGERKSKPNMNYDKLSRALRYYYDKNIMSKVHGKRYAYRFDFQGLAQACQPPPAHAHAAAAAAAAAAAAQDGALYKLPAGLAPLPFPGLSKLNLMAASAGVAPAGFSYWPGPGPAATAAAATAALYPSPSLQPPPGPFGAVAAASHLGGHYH
Procedure, shortened: (§1)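 Pools of DNA-barcoded human transcription factors, expressed in yeast as GST fusions on glutathione beads and combined with a tag-only sample, were incubated with 200 nmole of a 16-mer random double-stranded DNA library. Incubation took 30 min at room temperature in Tris/NaCl/DTT/glycerol buffer and was followed by washing, 0.1% formaldehyde crosslinking, proximity ligation (BsaI/T4 ligase, 1 h, 37 °C), PCR amplification and sequencing on an Illumina NextSeq500. Binding signal is the ratio of a hexamer's read frequency for a factor to its frequency for the tag-only sample.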

[2] = target: ETV5 (Homo sapiens, UniProt P41161 1-510); details: protein: recombinant; tags: N-terminal GST; dsDNA, one strand shown
Procedure, shortened: as §1

[3] = target: HSF1 (Homo sapiens, UniProt Q00613 1-529); details: protein: recombinant; tags: N-terminal GST; chain copies: 3; dsDNA, one strand shown
Procedure, shortened: as §1

[4] = target: T2, SPIC (Homo sapiens, UniProt Q8N5J4 1-248); details: protein: recombinant; tags: N-terminal GST; dsDNA, one strand shown
T2 sequence: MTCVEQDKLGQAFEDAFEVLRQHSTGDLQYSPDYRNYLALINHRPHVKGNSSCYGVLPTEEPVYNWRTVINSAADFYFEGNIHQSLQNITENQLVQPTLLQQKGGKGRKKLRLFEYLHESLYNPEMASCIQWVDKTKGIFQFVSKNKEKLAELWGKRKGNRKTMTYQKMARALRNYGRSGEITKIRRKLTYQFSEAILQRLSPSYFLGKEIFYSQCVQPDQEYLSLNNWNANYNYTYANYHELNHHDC
Procedure, shortened: as §1

[5] = target: ELF4 (Homo sapiens, UniProt Q99607 1-663); details: protein: recombinant; tags: N-terminal GST; dsDNA, one strand shown
Procedure, shortened: as §1

[6] = target: T3, ELK4 (Homo sapiens, UniProt P28324-2 1-405); details: protein: recombinant; tags: N-terminal GST; dsDNA, one strand shown
T3 sequence: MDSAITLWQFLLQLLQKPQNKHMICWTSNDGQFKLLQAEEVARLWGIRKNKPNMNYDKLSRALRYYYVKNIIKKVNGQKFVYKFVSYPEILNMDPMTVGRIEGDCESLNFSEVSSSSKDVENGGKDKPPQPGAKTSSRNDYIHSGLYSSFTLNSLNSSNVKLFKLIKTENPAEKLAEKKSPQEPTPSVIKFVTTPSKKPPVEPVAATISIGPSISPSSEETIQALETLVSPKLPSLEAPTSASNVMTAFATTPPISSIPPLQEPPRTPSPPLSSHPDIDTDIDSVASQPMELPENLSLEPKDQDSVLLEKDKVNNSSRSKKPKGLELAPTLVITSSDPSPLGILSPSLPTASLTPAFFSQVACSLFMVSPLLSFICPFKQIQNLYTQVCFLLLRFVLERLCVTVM
Procedure, shortened: as §1

[7] = target: T4, ETV2 (Homo sapiens, UniProt O00321 1-342); details: protein: recombinant; tags: N-terminal GST; dsDNA, one strand shown
T4 sequence: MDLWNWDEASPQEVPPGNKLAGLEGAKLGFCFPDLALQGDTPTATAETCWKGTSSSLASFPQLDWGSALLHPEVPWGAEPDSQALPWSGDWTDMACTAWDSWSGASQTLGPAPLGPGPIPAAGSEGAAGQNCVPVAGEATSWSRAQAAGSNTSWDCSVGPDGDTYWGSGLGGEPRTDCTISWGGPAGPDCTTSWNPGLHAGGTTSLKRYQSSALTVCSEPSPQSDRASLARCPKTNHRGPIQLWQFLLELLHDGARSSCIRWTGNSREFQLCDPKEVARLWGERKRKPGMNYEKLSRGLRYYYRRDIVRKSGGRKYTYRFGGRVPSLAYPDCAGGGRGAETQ
Procedure, shortened: as §1

[8] = target: T5, ELF3 (Homo sapiens, UniProt P78545 1-371); details: protein: recombinant; tags: N-terminal GST; dsDNA, one strand shown
T5 sequence: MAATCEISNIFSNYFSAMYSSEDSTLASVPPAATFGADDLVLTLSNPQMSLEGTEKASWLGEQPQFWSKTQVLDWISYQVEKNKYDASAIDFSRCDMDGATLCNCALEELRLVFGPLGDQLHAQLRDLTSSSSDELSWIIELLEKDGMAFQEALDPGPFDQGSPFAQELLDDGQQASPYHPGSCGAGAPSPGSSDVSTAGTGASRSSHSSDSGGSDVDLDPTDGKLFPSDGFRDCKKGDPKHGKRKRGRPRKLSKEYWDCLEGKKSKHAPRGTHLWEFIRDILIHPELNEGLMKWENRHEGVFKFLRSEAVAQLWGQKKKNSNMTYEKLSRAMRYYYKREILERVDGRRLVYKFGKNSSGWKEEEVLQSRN
Procedure, shortened: as §1

[9] = target: CRX (Homo sapiens, UniProt O43186 1-299); details: protein: recombinant; tags: N-terminal GST; dsDNA, one strand shown
Procedure, shortened: as §1

[10] = target: ETV1 (Homo sapiens, UniProt P50549 1-477); details: protein: recombinant; tags: N-terminal GST; dsDNA, one strand shown
Procedure, shortened: as §1

[11] = target: T6, ERF (Homo sapiens, UniProt P50548 1-548); details: protein: recombinant; tags: N-terminal GST; dsDNA, one strand shown
T6 sequence: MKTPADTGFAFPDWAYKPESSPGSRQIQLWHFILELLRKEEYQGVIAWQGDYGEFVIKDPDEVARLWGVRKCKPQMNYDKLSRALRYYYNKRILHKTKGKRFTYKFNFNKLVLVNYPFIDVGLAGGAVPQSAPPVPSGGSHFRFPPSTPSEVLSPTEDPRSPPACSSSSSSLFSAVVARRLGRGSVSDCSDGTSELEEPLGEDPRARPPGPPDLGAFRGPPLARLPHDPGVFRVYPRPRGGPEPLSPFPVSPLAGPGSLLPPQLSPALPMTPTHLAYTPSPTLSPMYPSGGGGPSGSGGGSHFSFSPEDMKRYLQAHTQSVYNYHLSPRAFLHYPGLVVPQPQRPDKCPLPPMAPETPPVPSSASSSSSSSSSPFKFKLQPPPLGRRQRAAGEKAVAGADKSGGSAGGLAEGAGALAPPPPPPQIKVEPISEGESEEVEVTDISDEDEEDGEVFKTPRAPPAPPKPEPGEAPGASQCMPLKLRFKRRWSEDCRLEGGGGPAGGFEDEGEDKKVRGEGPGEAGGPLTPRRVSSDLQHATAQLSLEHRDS
Procedure, shortened: as §1

[12] = target: T7, ETV3L (Homo sapiens, UniProt Q6ZN32 1-361); details: protein: recombinant; tags: N-terminal GST; dsDNA, one strand shown
T7 sequence: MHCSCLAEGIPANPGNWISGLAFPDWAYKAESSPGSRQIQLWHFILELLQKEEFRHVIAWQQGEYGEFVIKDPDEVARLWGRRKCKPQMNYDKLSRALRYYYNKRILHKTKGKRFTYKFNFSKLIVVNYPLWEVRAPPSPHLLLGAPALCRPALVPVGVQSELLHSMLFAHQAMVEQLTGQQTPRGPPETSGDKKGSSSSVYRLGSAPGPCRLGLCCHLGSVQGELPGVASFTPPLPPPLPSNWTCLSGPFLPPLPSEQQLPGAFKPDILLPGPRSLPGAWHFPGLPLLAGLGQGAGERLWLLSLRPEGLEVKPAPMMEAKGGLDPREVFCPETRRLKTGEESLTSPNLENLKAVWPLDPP
Procedure, shortened: as §1

[13] = target: T8, ETS2 (Homo sapiens, UniProt P15036 1-469); details: protein: recombinant; tags: N-terminal GST; dsDNA, one strand shown
T8 sequence: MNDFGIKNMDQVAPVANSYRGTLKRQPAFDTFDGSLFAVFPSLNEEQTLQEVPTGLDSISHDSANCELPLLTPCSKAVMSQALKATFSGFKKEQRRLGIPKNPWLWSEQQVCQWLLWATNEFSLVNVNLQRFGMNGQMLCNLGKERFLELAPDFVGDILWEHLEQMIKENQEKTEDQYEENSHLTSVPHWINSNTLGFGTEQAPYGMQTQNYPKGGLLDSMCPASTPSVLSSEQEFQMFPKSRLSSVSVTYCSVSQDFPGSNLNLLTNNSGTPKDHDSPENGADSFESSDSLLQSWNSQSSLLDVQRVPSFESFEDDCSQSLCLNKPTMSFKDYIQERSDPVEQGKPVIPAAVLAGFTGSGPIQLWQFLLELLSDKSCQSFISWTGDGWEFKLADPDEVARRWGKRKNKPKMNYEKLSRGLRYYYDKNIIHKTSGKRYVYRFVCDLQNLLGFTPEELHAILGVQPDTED
Procedure, shortened: as §1

[14] = target: T9, SPDEF (Homo sapiens, UniProt O95238 1-335); details: protein: recombinant; tags: N-terminal GST; dsDNA, one strand shown
T9 sequence: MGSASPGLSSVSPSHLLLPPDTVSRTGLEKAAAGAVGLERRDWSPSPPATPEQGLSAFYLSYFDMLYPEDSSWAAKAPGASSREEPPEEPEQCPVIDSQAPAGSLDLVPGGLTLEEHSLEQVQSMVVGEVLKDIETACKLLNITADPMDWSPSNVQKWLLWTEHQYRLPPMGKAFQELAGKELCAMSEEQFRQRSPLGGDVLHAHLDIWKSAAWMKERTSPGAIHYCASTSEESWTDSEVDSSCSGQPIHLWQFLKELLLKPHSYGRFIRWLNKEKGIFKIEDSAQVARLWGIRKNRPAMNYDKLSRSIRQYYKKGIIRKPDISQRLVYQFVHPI
Procedure, shortened: as §1

[15] = target: T10, ETV7 (Homo sapiens, UniProt Q9Y603 1-341); details: protein: recombinant; tags: N-terminal GST; dsDNA, one strand shown
T10 sequence: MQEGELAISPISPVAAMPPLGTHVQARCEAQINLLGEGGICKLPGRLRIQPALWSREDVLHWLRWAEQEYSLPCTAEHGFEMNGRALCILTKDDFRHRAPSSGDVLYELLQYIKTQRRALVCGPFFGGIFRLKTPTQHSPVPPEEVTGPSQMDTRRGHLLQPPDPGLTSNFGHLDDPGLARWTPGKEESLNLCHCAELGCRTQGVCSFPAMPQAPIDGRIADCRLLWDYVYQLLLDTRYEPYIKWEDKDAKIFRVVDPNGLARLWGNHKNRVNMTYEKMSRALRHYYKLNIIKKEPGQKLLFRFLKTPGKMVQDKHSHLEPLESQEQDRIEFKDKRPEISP
Procedure, shortened: as §1

[16] = target: T11, ELF5 (Homo sapiens, UniProt Q9UKW6-2 1-255); details: protein: recombinant; tags: N-terminal GST; dsDNA, one strand shown
T11 sequence: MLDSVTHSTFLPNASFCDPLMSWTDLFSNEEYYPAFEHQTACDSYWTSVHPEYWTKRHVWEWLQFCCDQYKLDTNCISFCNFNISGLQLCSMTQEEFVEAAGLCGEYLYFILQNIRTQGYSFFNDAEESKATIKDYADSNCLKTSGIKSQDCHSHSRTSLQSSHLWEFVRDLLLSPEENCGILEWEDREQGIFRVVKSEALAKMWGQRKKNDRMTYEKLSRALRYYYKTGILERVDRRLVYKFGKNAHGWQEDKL
Procedure, shortened: as §1

[17] = target: T12, ETV3 (Homo sapiens, UniProt P41162-2 1-143); details: protein: recombinant; tags: N-terminal GST; dsDNA, one strand shown
T12 sequence: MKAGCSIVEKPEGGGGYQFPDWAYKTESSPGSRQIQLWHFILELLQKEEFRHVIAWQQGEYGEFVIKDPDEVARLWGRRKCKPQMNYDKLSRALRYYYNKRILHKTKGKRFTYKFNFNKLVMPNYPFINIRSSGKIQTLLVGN
Procedure, shortened: as §1

[18] = target: ETV6 (Homo sapiens, UniProt P41212 1-452); details: protein: recombinant; tags: N-terminal GST; dsDNA, one strand shown
Procedure, shortened: as §1

Sequence of ELF4 (Q99607 whole entry): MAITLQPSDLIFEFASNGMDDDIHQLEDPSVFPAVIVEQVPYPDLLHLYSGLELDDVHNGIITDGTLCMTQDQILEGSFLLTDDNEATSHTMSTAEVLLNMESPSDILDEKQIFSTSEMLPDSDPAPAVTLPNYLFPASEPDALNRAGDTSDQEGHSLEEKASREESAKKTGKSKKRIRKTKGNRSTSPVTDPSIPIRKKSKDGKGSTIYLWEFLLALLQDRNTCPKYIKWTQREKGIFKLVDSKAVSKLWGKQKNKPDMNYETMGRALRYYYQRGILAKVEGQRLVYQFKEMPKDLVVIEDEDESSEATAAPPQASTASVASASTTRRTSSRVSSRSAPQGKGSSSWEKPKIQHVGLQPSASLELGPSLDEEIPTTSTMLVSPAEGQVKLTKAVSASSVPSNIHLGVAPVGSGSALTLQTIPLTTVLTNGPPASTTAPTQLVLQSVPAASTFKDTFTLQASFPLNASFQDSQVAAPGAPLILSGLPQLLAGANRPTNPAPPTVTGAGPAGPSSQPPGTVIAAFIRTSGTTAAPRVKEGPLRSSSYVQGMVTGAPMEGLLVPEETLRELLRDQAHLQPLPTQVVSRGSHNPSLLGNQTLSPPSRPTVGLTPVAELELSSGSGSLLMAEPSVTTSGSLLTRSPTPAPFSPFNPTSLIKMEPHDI
Sequence of ETV5 (P41161 whole entry): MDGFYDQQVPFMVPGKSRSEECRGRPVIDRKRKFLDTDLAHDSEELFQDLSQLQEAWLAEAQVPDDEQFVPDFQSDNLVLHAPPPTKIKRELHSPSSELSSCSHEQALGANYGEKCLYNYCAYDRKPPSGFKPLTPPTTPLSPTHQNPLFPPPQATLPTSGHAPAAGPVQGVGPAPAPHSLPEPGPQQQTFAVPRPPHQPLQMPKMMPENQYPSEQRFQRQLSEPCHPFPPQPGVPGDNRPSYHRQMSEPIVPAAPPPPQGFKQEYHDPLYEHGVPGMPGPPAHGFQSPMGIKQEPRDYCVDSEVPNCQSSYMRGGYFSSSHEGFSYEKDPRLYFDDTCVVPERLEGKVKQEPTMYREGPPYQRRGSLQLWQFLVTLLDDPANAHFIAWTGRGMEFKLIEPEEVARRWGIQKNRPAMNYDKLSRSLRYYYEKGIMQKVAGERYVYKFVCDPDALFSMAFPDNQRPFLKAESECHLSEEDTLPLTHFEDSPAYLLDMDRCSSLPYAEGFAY
Sequence of CRX (O43186 whole entry): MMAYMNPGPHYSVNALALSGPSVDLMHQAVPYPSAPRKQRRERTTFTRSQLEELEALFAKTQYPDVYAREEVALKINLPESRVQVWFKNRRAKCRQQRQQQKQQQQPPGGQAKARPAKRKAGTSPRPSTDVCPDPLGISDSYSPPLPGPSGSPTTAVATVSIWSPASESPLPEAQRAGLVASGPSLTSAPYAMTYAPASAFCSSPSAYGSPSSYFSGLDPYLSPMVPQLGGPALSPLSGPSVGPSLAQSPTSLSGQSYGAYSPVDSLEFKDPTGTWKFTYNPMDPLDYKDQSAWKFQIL
Sequence of ETV6 (P41212 whole entry): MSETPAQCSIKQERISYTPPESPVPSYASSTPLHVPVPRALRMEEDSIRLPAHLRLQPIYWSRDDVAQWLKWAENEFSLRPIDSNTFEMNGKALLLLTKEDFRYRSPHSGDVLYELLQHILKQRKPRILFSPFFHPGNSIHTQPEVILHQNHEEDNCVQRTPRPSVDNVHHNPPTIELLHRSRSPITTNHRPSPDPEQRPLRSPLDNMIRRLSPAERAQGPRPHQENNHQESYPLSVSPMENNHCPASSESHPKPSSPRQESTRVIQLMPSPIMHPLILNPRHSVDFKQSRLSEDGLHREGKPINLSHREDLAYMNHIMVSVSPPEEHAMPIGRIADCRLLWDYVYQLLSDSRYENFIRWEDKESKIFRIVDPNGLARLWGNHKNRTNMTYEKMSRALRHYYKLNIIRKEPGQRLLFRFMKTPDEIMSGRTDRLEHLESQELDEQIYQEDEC
Sequence of HSF1 (Q00613 whole entry): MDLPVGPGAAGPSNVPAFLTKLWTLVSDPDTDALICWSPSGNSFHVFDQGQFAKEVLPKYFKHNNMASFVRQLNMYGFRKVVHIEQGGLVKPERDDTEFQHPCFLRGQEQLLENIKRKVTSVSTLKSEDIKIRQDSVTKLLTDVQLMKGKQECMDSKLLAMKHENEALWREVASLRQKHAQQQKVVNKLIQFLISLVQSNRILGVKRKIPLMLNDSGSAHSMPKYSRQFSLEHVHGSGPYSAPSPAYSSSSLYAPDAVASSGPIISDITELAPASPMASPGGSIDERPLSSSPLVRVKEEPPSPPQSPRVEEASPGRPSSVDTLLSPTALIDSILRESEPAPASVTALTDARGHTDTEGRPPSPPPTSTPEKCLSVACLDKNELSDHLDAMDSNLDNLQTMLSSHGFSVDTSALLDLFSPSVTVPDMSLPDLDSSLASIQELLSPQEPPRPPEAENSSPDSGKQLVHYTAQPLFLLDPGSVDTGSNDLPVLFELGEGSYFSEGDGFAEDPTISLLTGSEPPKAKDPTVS
Sequence of ETV1 (P50549 whole entry): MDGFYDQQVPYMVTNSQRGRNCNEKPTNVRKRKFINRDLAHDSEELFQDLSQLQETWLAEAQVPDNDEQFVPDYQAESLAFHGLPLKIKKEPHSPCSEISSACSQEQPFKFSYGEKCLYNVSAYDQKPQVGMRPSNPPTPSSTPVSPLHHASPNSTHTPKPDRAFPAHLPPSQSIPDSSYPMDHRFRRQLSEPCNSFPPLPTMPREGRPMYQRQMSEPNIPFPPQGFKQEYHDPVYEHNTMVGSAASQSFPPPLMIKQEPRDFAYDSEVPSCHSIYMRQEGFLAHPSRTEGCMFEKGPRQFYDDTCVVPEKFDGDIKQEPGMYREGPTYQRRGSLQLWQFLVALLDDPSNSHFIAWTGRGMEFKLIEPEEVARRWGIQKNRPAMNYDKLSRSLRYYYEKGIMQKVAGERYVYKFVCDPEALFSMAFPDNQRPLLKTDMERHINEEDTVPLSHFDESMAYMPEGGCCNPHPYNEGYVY

Sequence	binding signal [1]	binding signal [2]	binding signal [3]	binding signal [4]	binding signal [5]	binding signal [6]	binding signal [7]	binding signal [8]	binding signal [9]	binding signal [10]	binding signal [11]	binding signal [12]	binding signal [13]	binding signal [14]	binding signal [15]	binding signal [16]	binding signal [17]	binding signal [18]
TCCCCT	1.71 fold enrichment (6-mer frequency, TF over GST control)	1.72 fold enrichment (6-mer frequency, TF over GST control)	1.56 fold enrichment (6-mer frequency, TF over GST control)	1.88 fold enrichment (6-mer frequency, TF over GST control)	1.83 fold enrichment (6-mer frequency, TF over GST control)	1.55 fold enrichment (6-mer frequency, TF over GST control)	1.57 fold enrichment (6-mer frequency, TF over GST control)	1.78 fold enrichment (6-mer frequency, TF over GST control)	1.92 fold enrichment (6-mer frequency, TF over GST control)	1.75 fold enrichment (6-mer frequency, TF over GST control)	1.69 fold enrichment (6-mer frequency, TF over GST control)	1.64 fold enrichment (6-mer frequency, TF over GST control)	1.69 fold enrichment (6-mer frequency, TF over GST control)	1.54 fold enrichment (6-mer frequency, TF over GST control)	1.58 fold enrichment (6-mer frequency, TF over GST control)	1.76 fold enrichment (6-mer frequency, TF over GST control)	1.54 fold enrichment (6-mer frequency, TF over GST control)	1.65 fold enrichment (6-mer frequency, TF over GST control)
GTTATT	1.08 fold enrichment (6-mer frequency, TF over GST control)	1.26 fold enrichment (6-mer frequency, TF over GST control)	1.19 fold enrichment (6-mer frequency, TF over GST control)	1.29 fold enrichment (6-mer frequency, TF over GST control)	1.16 fold enrichment (6-mer frequency, TF over GST control)	1.17 fold enrichment (6-mer frequency, TF over GST control)	1.27 fold enrichment (6-mer frequency, TF over GST control)	1.22 fold enrichment (6-mer frequency, TF over GST control)	1.32 fold enrichment (6-mer frequency, TF over GST control)	1.12 fold enrichment (6-mer frequency, TF over GST control)	1.12 fold enrichment (6-mer frequency, TF over GST control)	1.13 fold enrichment (6-mer frequency, TF over GST control)	1.14 fold enrichment (6-mer frequency, TF over GST control)	1.04 fold enrichment (6-mer frequency, TF over GST control)	1.29 fold enrichment (6-mer frequency, TF over GST control)	1.21 fold enrichment (6-mer frequency, TF over GST control)	1.2 fold enrichment (6-mer frequency, TF over GST control)	1.2 fold enrichment (6-mer frequency, TF over GST control)
